# HT1080 IDH1KD tx: qHTS for induction of synthetic lethality in tumor cells producing 2HG: qHTS for the HT-1080-IDH1KD cell line; HT-1080 IDH1 knockdown viability, ATP luminescence, 48 h; Potency, µM (top dose mostly 46.1 µM), usual class: cytotoxic; hit rate 2% among 360,000
#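 Knockdown cells (IDH1KD HT-1080) received compounds 2 h after plating at 750 cells/well and were kept 48 h at 37 °C in 5% FBS RPMI. A CellTiter-Glo luminescence read gave % activity for curve fitting.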
# TDP1 cell noCPT: qHTS for Inhibitors of human tyrosyl-DNA phosphodiesterase 1 (TDP1): qHTS in cells in absence of CPT; Potency, µM (series often up to 46.2 µM), hits mostly inhibitors; hit rate 15% among 420,000; DT40 Tdp1-/- hTDP1 cells, no CPT, ATP luminescence, 48 h; AID 686978, 2013; note: nearly all actives have a fitted effect of over 55% in size
#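 Growth kinetics read by CellTiter-Glo luminescence after ≥48 hr at 37 °C. Cells: DT40 Tdp1-/- stably carrying human TDP1, 400 per well, compound exposure in the absence of CPT (DMSO vehicle).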
# HT1080-NT tox: qHTS for induction of synthetic lethality in tumor cells producing 2HG: qHTS for the HT-1080-NT fibrosarcoma cell line; HT-1080-NT fibrosarcoma viability, CellTiter-Glo ATP luminescence, 48 h; Potency, µM (highest dose often 46.1 µM), hits mostly cytotoxic; hit rate 1.6% among 360,000; AID 686970, 2013;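 note: NT is the 2HG producing partner of a matched IDH1 knockdown line; nearly all actives have a fitted effect of over 55% in size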
#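 A 48-hour cytotoxicity screen used HT-1080-NT cells plated 2 hours before compound delivery. ATP-based CellTiter-Glo luminescence measured viability, normalized to DMSO and no-cell controls.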
# DT40 TDP1 CPT: qHTS for Inhibitors of human tyrosyl-DNA phosphodiesterase 1 (TDP1): qHTS in cells in presence of CPT | Potency, µM (series often up to 46.2 µM), actives largely listed as inhibitors | hit rate 12% among 420,000 | chicken DT40 Tdp1-/-;hTDP1 cells + 20 nM CPT, ATP luminescence, 48 h; note: nearly all actives have a fitted effect of over 55% in size
#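 Chicken DT40 Tdp1-/- cells complemented with human TDP1, 400 cells/well, exposed to compounds plus 20 nM camptothecin for at least 48 h at 37 C; viability read as ATP content by CellTiter-Glo luminescence.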
# IL1B secr inh: qHTS for Inhibitors of Inflammasome Signaling: IL-1-beta AlphaLISA Primary Screen; THP-1 LPS/ATP IL-1B secretion, AlphaLISA, 16 h; active compounds read low; activity change, % at 57.5 µM; hit rate 4.7% among 360,000; AID 743279, 2014; in the data active = activity change below about -50%; inconclusive = mostly about -30% to -49%
#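 Secreted IL-1B measured by AlphaLISA bead assay after 16 h compound exposure of THP-1 cells; compounds (final up to 57.5 uM) added 1 h before LPS (250 ng/mL) and ATP (1.25 mM) stimulation; lower signal means less secretion.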
# Hits are given with their value; - = inactive; ? = inconclusive; . = not tested or not shown; [ ] = dose if it differs, or a comment. An excerpt weighted towards active compounds, which were near 19% of everything screened. Unless noted, calls come from the whole dose curve; as a rule, active = well fitted curve in the direction sought with a large enough effect; inconclusive = small, poorly fitted or top-dose-only effect, or another doubt; inactive = no such curve, though single readings can be large; an effect the other way counts as inactive or inconclusive.
SMILES,HT1080 IDH1KD tx,TDP1 cell noCPT,HT1080-NT tox,DT40 TDP1 CPT,IL1B secr inh
O=c1cc(Cn2ccnc2)c2cc(O)ccc2o1,-,-,-,-,-
O=C1c2ccccc2C(=O)N1c1ccc(Cc2ccncc2)cc1,-,-,-,-,-
CCOC(=O)C1(C)/C(=N/Nc2ccccc2)C(=O)C(=O)N1c1ccccc1 (configuration not stated),-,-,-,-,-
CCN(CC)C(=O)CN1C(=O)COc2ccc(S(=O)(=O)N3CCOCC3)cc21,.,-,.,-,.
O=C(Nc1ccc(N2CCN(C(=O)c3ccco3)CC2)cc1)c1ccccc1Br,-,?,-,?,-62
COc1cccc(N2CCN(S(=O)(=O)c3cn(C)cn3)CC2)c1,-,-,-,-,-
Cn1cnc(CCNC(=O)C[C@H]2CC[C@@H]3[C@H](COC[C@H](O)CN3C(=O)C3CCCC3)O2)c1,-,-,-,-,-
C=C(C)CSc1nc2sc3c(c2c(=O)n1-c1ccccc1)CCN(C)C3,?,29µM,-,?,-
CCCNC(=O)C[C@@H]1C[C@H]2c3cc(NC(=O)c4ccc5c(c4)OCO5)ccc3O[C@H]2[C@@H](CO)O1,-,15µM,-,23µM,-
Cc1ccc(-n2c(-c3ccccc3)nsc2=NC#N)cc1,.,?,.,12.6µM,.
CCOC(=O)c1ccc(NS(=O)(=O)c2c(C)nc3sccn3c2=O)cc1,-,16.4µM,-,16.4µM,-
COc1cc(OC)cc(C(=O)N2CCN(C(=O)c3ccc(OC)c(OC)c3)CC2)c1,-,-,-,-,-
CCN(CC)c1ccc(S(=O)(=O)N2CCOCC2)cc1NC(=O)COC(=O)c1cccnc1SC,-,16.4µM,-,?,-
CCOC(=O)c1c(C)[nH]c(C(=O)OCC(=O)Nc2sccc2C(N)=O)c1C,-,2.06µM,-,1.64µM,-71.0
CNC(=O)c1sc2nc(-c3ccc(OC)cc3)cn2c1C,-,?,-,-,-
CC(C)CCN(C(=O)Cc1ccc(Cl)c(Cl)c1)c1c(N)n(Cc2ccccc2)c(=O)[nH]c1=O,-,26µM,?,?,?
O=C(O)C(Cc1ccc(F)cc1)c1ccccc1 (configuration not stated),-,-,-,-,-
CC(C)Oc1ccc(/C(O)=C2/C(=O)C(=O)N(CCN(C)C)C2c2cccs2)cc1 (configuration not stated),-,-,-,-,-
O=C(Nc1ccc2c(c1)OCCO2)C(c1cc2ccccc2o1)N1CCN(C/C=C/c2ccccc2)CC1 (configuration not stated),?,16.4µM,?,14.6µM,-
COc1ccc(/C=C/C(=O)NCCN2CCOCC2)cc1OC,-,20.6µM,-,?,-
CN(C)/C=N/c1ncn(-c2ncc(C(F)(F)F)cc2Cl)n1,-,-,-,-,-
N#CCC(=O)Nc1ccc(C(=O)NNC(=S)NC2CCCCC2)cc1,-,-,-,-,-
CC(C)(C)C(=O)Nc1nnc(SCC(=O)NC2CCCC2)s1,-,-,-,-,-
Cc1ccccc1CN1CCc2nnc(C(C)NC(=O)c3cc(F)ccc3F)n2CC1 (configuration not stated),.,-,.,-,.
O=C(CBr)N1CCc2ccccc2C(c2ccccc2)C1 (configuration not stated),21µM,2.6µM,26µM,2.6µM,-
SMILES,HT1080 IDH1KD tx,TDP1 cell noCPT,HT1080-NT tox,DT40 TDP1 CPT,IL1B secr inh
O=C(CN1CCN(c2ccc(C(F)(F)F)cn2)CC1)NCc1ccc2c(c1)OCO2,-,?,-,-,-
COc1ccccc1CNC(=O)C1CCCC1,-,-,-,-,-
COc1ccccc1NS(=O)(=O)c1cc(NC(=O)c2cnccn2)ccc1N1CCOCC1,-,-,-,-,-
CC[N+](CC)(CC)CCOc1ccc(/C=C/c2ccccc2)cc1,16µM,2.6µM,?,4.6µM,-
CC(C)Cc1nnc(NC(=O)CCC(=O)N2CCN(Cc3ccccc3)CC2)s1,-,-,?,-,-
Cc1ccc(NNC(=O)c2cc(C)on2)c(C)c1,8.2µM,-,?,-,-
c1cc2ccc3ccc(CN4CCOCC4)c4ccc(c1)c2c34,-,?,-,?,-77
CCOc1ccc(Sc2cc(C(=O)NCCc3ccc(OC)c(OC)c3)c3ccccc3n2)cc1,.,5.8µM,.,3.66µM,.
Cn1nccc1C(=O)N1CCCC(C(=O)c2cccc3ccccc23)C1 (configuration not stated),-,23.1µM,?,?,-
Brc1ccc(COc2ncnc3ccccc23)cc1,?,-,-,-,-
Cn1cnc2ncnn2c1=S,-,-,-,-,-
O=C(NCc1cccc(Cl)c1)c1cccc2c(-c3cccnc3)coc12,-,?,-,16µM,?
CC(C)(C)OC(=O)N1CCC(CC2CC(c3cccc(Br)c3)=NO2)(C(=O)O)CC1 (configuration not stated),-,-,-,-,-
CCC(C)c1ccc(NC(=O)C2CC3CCC2C3)cc1 (configuration not stated),-,25.9µM,-,?,-55.3
O=C(NCc1nnc2n1CCN(Cc1ccccc1C(F)(F)F)CC2)c1ccncc1,.,-,.,-,.
Cc1ccc2nc(N/N=C/c3ccccc3C#N)nc(-c3ccccc3)c2c1,-,23µM,-,?,-73
O=C(COC(=O)c1ccc2c(c1)C(=O)N(Cc1ccco1)C2=O)NCC(F)(F)F,-,-,-,-,-
CC1Cc2[nH]c(=S)[nH]c(=O)c2C(C)O1 (configuration not stated),-,-,-,-,-
C=CC[N+]1(CC#Cc2ccccc2)CCCC1,-,?,-,?,-
NC(=O)N/N=C/c1ccc([N+](=O)[O-])o1,-,3.3µM,-,16µM,-
CCOC(=O)C1=CCC(c2ccc(N(CC)CC)cc2)N(S(=O)(=O)c2ccc(C)cc2)C1c1ccc([N+](=O)[O-])cc1 (configuration not stated),-,6.5µM,-,7.3µM,-
COc1ccc(Cl)cc1Cn1c(C)c(C(=O)NCc2cccc(Cl)c2)sc1=O,-,?,-,14.6µM,-
CCOc1ccc(N2C(=O)/C(=C\c3ccccc3OC)S(=O)(=O)C2c2cccc([N+](=O)[O-])c2)cc1 (configuration not stated),-,16µM,-,15µM,-
Cc1onc(-c2c(Cl)cccc2Cl)c1NC(=O)NC1CCSC1 (configuration not stated),-,-,-,-,-
CCn1c2ccccc2c2cc(NC(=O)CN(C)CC(=O)Nc3ccc(N4CCOCC4)cc3)ccc21,26µM,23µM,-,?,?
O=C(C[n+]1cccc2ccccc21)c1ccc(Cl)cc1,-,-,-,-,-
Cc1ccc(NC(=O)CSc2nc3ccccc3c(=O)[nH]2)cc1[N+](=O)[O-],-,?,-,?,-
COc1ccc(-c2oc3ccc(-c4ccc5c(c4)OCO5)cc3c2C#CC2(O)CCCCC2)cc1,?,?,?,?,-
O=C(COC(=O)c1ccccc1Cl)NCc1ccco1,-,-,-,-,-
